Shown are actives, neighbours in structure and some others; about 3.8% of the full set was active somewhere.
MITF TRPM1 HTS = increases MITF-driven TRPM1 promoter luciferase signal; SK-MEL-5 TRPM1-promoter luciferase, 24 h; % of positive control, neutral wells = 0; activation, % at 12.5 µM; actives 0.75% (n = 300,000);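 active = mean activation of at least 80% with every replicate also reaching 80%; inconclusive = mean reaches 80% but some replicate falls short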
esBAF inh = SWI/SNF esBAF complex inhibition | mouse ES cells, Bmi1-luciferase knock-in reporter, 24 h; 100% = twice the neutral-well signal | reporter increase, % at 12.5 µM | actives 2% (n = 350,000); in the data active = activation above about 40%; inconclusive = no clear call, values can overlap the other calls;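 also: a rise in the Bmi1 reporter signal indicates esBAF inhibition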
Wnt act = activates Wnt/beta-catenin signaling in a reporter cell assay; activator, plate reader; activation, % at 9.35 µM; actives 1.2% (n = 300,000); in the data active = activation above about 30%, passing the limit was not always enough; inconclusive = no clear call, values can overlap the other calls
HSF-1 act = increases HSF-1 driven luciferase reporter signal; actives 1.7% (n = 300,000); NIH3T3-HGL HSF-1 luciferase reporter, MG132, 8 h; 100% = twice DMSO control signal; AID 504408; activation, % at 9 µM;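 active = mean replicate activation of at least 50% with a set share of replicates each reaching 50%; inconclusive = only one of those two conditions met; inactive = mean below 50% and too few replicates reaching it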
HSF1 inh = HSF1 inhibition. NIH3T3-HGL HSE-luciferase, MG132-induced, luminescence 8 h; hits give low values. activity change, negative = inhibition, % at 7.5 µM (by protocol). actives 0.77% (n = 300,000). AID 2098;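 active = more than half of replicate wells show activity change below -50%, luminescence cut by over half; inconclusive = some wells, but at most half, below -50%; inactive = no replicate well below -50%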;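 also: luciferase reports HSF-1 transcriptional activity via heat shock element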
A number is an active result; n = inactive; u = inconclusive; x = not tested or not shown.

SMILES	MITF TRPM1 HTS	esBAF inh	Wnt act	HSF-1 act	HSF1 inh
CCOC(=O)c1ccc(NS(=O)C23CC4CC(CC(C4)C2)C3)cc1 (stereo not given)	n	64	x	n	n
Cc1ccc(C)c(OCC(=O)Nc2cccc(C(=O)O)c2)c1C	x	u	37.2	n	n
O=C(N/N=C/c1ccc(Cl)c([N+](=O)[O-])c1)c1ccc2c(c1)OCCO2	n	n	n	x	x
Cc1cc(Nc2ccc(Br)cc2)nc(-c2ccccc2O)n1	x	n	n	n	n
CC(=O)Oc1ccc(Oc2ccc(-c3noc(C)n3)cc2)cc1	x	n	48	n	n
COc1cccc2cc(-c3ccccc3)oc12	x	n	n	n	n
COCC(=O)N(C)C[C@@H]1Oc2ncc(C#Cc3cccnc3)cc2C(=O)N([C@@H](C)CO)C[C@@H]1C	x	n	x	x	x
C[C@H](CO)N1C[C@H](C)[C@H](CN(C)S(=O)(=O)c2cn(C)cn2)OCCCC[C@H](C)Oc2ccc(NC(=O)c3ccccc3)cc2C1=O	x	n	x	x	x
Cc1ccc(C2=NN(S(C)(=O)=O)C(c3ccc4c(c3)OCO4)C2)cc1 (stereo not given)	n	x	50	80	n
C[C@H](CO)N1C[C@H](C)[C@H](CN(C)Cc2ccc(Cl)c(Cl)c2)Oc2ccc(NC(=O)Cn3cnnn3)cc2CC1=O	x	n	x	x	x
O=C(Nc1ccc(NC(=S)NC(=O)c2ccccc2Cl)cc1)c1cccc(Cl)c1	n	n	x	56	n
C[C@@H]1CN([C@H](C)CO)C(=O)c2cccc(NC(=O)C3CCOCC3)c2O[C@@H]1CN(C)S(=O)(=O)c1ccc(F)cc1	x	n	x	x	x
CNc1nn(-c2cccc(Cl)c2)nc1N	n	62.0	x	n	n
COc1ccc(Nc2ncnc3ccccc23)cc1	97	n	n	n	n
Cc1ccc(SCCSc2nc(C)cc(=O)[nH]2)cc1	n	n	33.9	n	n
Cn1cccc1C(=O)C(=O)Nc1cccc(Cl)c1Cl	n	63	x	n	n
O=C(Nc1ccccc1)c1ccc(CSc2ncccn2)cc1	n	n	x	87	n
C[C@@H]1CN([C@H](C)CO)C(=O)c2cc(C#CC3(O)CCCC3)cnc2O[C@H]1CN(C)C(=O)CC1CC1	x	n	x	x	x
COc1ccc(NC(=O)Nc2ccc(F)c(Cl)c2)cc1	127	x	45	n	n
COc1cccc(-c2cnc3c(c2)C(=O)N([C@H](C)CO)C[C@H](C)[C@@H](CN(C)C(C)=O)O3)c1	x	n	x	x	x
Oc1[nH]c2ccc(Br)cc2c1N=NC(=S)N1CCOCC1	n	x	n	240	n
CSc1nnc(NC(=O)c2ccc3c(c2)OCO3)s1	n	n	n	n	n
COC(=O)c1ccc(C(=O)Nc2ccc(F)cc2)cc1	n	67	n	x	x
c1ccc(-c2c3ccccc3nc3[nH]c4ccccc4c23)cc1	n	n	x	n	n
COc1cccc(N2CCN(C(=S)NCc3ccco3)CC2)c1	x	n	x	54.6	n
SMILES	MITF TRPM1 HTS	esBAF inh	Wnt act	HSF-1 act	HSF1 inh
CCN1C(=O)C(CC(=O)Nc2ccc(OC)cc2)N(Cc2ccc(OC)c(OC)c2)C1=S (stereo not given)	x	n	n	n	n
C=CCSC1=NNC(c2ccc(C(C)(C)C)cc2)=NN1	n	62.8	n	n	n
O=C1C(Cc2ccccc2)Nc2ncnc(N3CCN(c4ccccc4)CC3)c2N1Cc1ccccc1 (stereo not given)	n	n	n	n	-67
COc1cccc(OCc2cc(C(=O)NCc3ccccn3)no2)c1	110.2	61.3	n	n	n
c1cncc(CSc2ccc(-c3ccc4c(c3)OCO4)nn2)c1	n	49	32	u	n
O=C(NCC[C@@H]1CC[C@H](NC(=O)C2CCC2)[C@H](CO)O1)c1cc(Cl)cc(Cl)c1	x	n	x	x	x
CCOCC(=O)Nc1c(C(=O)Nc2ccccc2OC)oc2ccccc12	n	n	x	n	n
C=C(C)CNC(=O)c1ccc2nc(Cc3ccc(OC)cc3)oc2c1	x	66	n	n	n
CCN(CC(=O)Nc1ccc2c(c1)OCCO2)C(=O)c1ccc(Cl)cc1Cl	109	71	n	n	n
Cc1nc2sc3c(c2c(=O)o1)CCC3	x	n	x	n	n
C[C@H]1CN([C@@H](C)CO)C(=O)c2cc(C#CCN(C)C)cnc2O[C@H]1CN(C)C	x	n	x	x	x
Cc1ccc(-c2nc(N3CCN(C)CC3)c3ccccc3n2)cc1	x	n	n	n	n
CC(C)NC(=O)N(C)C[C@H]1Oc2cc(-c3ccncc3)ccc2S(=O)(=O)N([C@H](C)CO)C[C@H]1C	x	n	x	x	x
COc1ccc(-c2cn(CC[C@H]3CC[C@H](NS(=O)(=O)c4ccccc4C)[C@@H](CO)O3)nn2)cc1	x	n	x	x	x
CC(=O)Nc1ccc(NC(=S)NC(=O)c2oc3ccccc3c2C)cc1	n	x	x	n	n
C=CCC1NCCc2c(Br)cccc21 (stereo not given)	n	n	n	n	n
COc1cccc(Nc2nc(-c3ccc4c(c3)OCCO4)cs2)c1	87.4	x	x	n	n
C[C@H]1CN([C@@H](C)CO)C(=O)c2c(c3ccccc3n2C)-c2ccccc2CO[C@H]1CN(C)C(=O)Nc1ccc2c(c1)OCO2	x	60.0	x	x	x
COc1ccc(CN(C)C[C@@H]2OCCCC[C@H](C)Oc3ccc(NC(=O)Nc4ccccc4)cc3C(=O)N([C@H](C)CO)C[C@@H]2C)cc1	x	n	x	x	x
c1cc2c(cc1Nc1nc(-c3ccc4c(c3)OCO4)cs1)OCCO2	x	n	x	n	n
CC(C)c1ccc2oc(-c3ccc(N)cc3)nc2c1	n	n	x	n	n
Cc1noc(C)c1C(=O)N1CCC(C(=O)c2ccccc2)CC1	n	n	n	n	-61.7
C[C@@H]1CN([C@@H](C)CO)C(=O)c2ccccc2-c2ccccc2CO[C@H]1CN(C)S(=O)(=O)c1cccs1	x	n	x	x	x
CCOc1cc(/C=N/Nc2nc(=O)[nH]nc2C)ccc1O	n	n	n	n	n
CC(=O)Cc1nsc(Nc2ccccc2)n1	x	n	x	n	n
SMILES	MITF TRPM1 HTS	esBAF inh	Wnt act	HSF-1 act	HSF1 inh
C[C@H](CO)N1C[C@H](C)[C@@H](CN(C)S(C)(=O)=O)Oc2ccc(NS(C)(=O)=O)cc2CC1=O	x	n	x	x	x
O=C1CCN(c2ncccc2[N+](=O)[O-])CC1	n	x	n	n	n
COC(=O)c1ccc(NC(=O)Nc2cccc(F)c2)cc1	n	70	x	n	n
Cn1c(SCC(=O)NCc2ccco2)nc2ccccc2c1=O	x	n	n	n	n
CCCc1ccc(OCc2ccc(C(=O)OC)o2)c(OC)c1	n	43.1	n	n	n
Cc1ccc(Nc2nc(CSc3n[nH]c(N)n3)cs2)cc1	93.1	n	42.7	n	n
COCCOCCn1c(/C=C/c2ccccc2)nc2ccccc21	n	x	n	60	n
CCNC(=O)Nc1ccc2c(c1)C(=O)N(C)[C@@H]1CC[C@H](CC(=O)N[C@@H](C)c3ccccc3)O[C@@H]1CO2	x	n	x	x	x
C[C@@H]1CCCCO[C@H](CN(C)Cc2ccccc2)[C@H](C)CN([C@H](C)CO)C(=O)c2cc(NC(=O)C3CCCCC3)ccc2O1	x	n	x	x	x

Compound activity: PubChem, Broad Institute
